# The full ranking holds about 35,000 sequences; the median of “fluorescence intensity (a.u.)” is about 10,000, and the highest 2% start at about 52,000. Shown is part of a subset that was picked to be rich in the highest values.
# Biological target: T1, OsWOX13 (Oryza sativa, UniProt Q5QMM3 1-267)
# T1 sequence: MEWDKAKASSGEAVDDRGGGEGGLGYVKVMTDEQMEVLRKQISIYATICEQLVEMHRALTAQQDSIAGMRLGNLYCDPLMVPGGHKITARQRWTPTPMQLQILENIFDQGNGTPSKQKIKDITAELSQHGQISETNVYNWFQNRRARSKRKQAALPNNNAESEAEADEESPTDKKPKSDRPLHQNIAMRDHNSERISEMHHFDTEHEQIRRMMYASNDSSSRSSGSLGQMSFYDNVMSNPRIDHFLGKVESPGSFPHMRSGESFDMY
# Assay: protein-binding microarray (RPBM); PBS, 2% BSA, 51.3 ng/ul salmon testes DNA, 50 uM zinc acetate, 200 nM TF, 25 C, 1 h; high values mean tight binding
# Details: protein: recombinant; tags: N-terminal polyhistidine and DsRed monomer fusion (pET32a); label: CyDye5-dUTP incorporated in the synthesized complementary strand; 3' TTTTT single-stranded linker to array surface; dsDNA, one strand shown
# Summary of the method: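 Ni–NTA purification followed expression in E. coli BL21-CodonPlus of transcription factors fused N-terminally to a polyhistidine tag and DsRed. At 200 nM in PBS with 2% BSA, salmon testes DNA and 50 µM zinc acetate, the protein was incubated for 1 h at 25 °C with a custom Agilent array that had been primer-extended with Cy5-dUTP and blocked with 2% BSA. After washing, the array was read on an Axon 4000B scanner. The binding signal is per-feature fluorescence intensity in arbitrary units.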
row,Sequence,binding signal
1,TCCAGGTGATGGTAATGATATTGACATGCCCTCATCTAGTCGGAGTCACCTAGTGCAG,3770 fluorescence intensity (a.u.)
2,TTTACTAAGCAATCAAGATAACCTGATGTGCCTATCCATCCGGAGTCACCTAGTGCAG,10200 fluorescence intensity (a.u.)
3,ACTGTGACACATGATGAACTGTTTATTTTGCATGATCTATCGGAGTCACCTAGTGCAG,5480 fluorescence intensity (a.u.)
4,AATAAATCTATAATTTTATGATATTATGACTTAAATCTATCGGAGTCACCTAGTGCAG,4790 fluorescence intensity (a.u.)
5,CTGAAATGATTTTCATTTGATTCAAATGGGCCTAAGAATTCGGAGTCACCTAGTGCAG,17200 fluorescence intensity (a.u.)
6,GGTCGCCGGATCGCGGGAGGGAGGGAGGGAGGGAGGGAGGCGGAGTCACCTAGTGCAG,7230 fluorescence intensity (a.u.)
7,TGCTAATGACTGATTAATTAGGCTTAATAAATTCGTCTTGCGGAGTCACCTAGTGCAG,35300 fluorescence intensity (a.u.)
8,GCAGTCCATTAACACGTGATTAATTAAGTATTAGTTAATTCGGAGTCACCTAGTGCAG,21800 fluorescence intensity (a.u.)
9,TTGCTAAATTGTTGTCTTGGTTGATATTTTAGATTTCTTGCGGAGTCACCTAGTGCAG,10000 fluorescence intensity (a.u.)
10,ATCGAATTGAGGGAGATAAATTGATCTTGTTTTAATAATTCGGAGTCACCTAGTGCAG,3450 fluorescence intensity (a.u.)
11,ATGATTGTGATTTATATTTTGAAATAAAGAGAGTAGTAATCGGAGTCACCTAGTGCAG,50500 fluorescence intensity (a.u.)
12,TGAAAATGATGTCAATCAAACATGAGTGGGGCCTGCTTTGCGGAGTCACCTAGTGCAG,38500 fluorescence intensity (a.u.)
13,ATTTCTTTAATTAATTAATTAATTAACATATATATCCCTTCGGAGTCACCTAGTGCAG,60600 fluorescence intensity (a.u.)
14,GATCAAAAGAAATTTGCCAAATTTACTGCTTTGTGATGGGCGGAGTCACCTAGTGCAG,3610 fluorescence intensity (a.u.)
15,TTTCGTGATAATTTTGTGTGCAATCACAACAATTTGAAATCGGAGTCACCTAGTGCAG,6180 fluorescence intensity (a.u.)
16,ATTAATTATCAGTGAGCACAAGCCTGGCATGTAAATCATGCGGAGTCACCTAGTGCAG,24800 fluorescence intensity (a.u.)
17,TGTATGTGTGTACTCGTAATTAGTGAGAATTTAAATTCATCGGAGTCACCTAGTGCAG,3820 fluorescence intensity (a.u.)
18,GTCTTAATTATATTTGATAATCAACTTTATCCTTGGTTTGCGGAGTCACCTAGTGCAG,50800 fluorescence intensity (a.u.)
19,TGGAATTTTGAGTGTGTGATTGCGTTATTACGTTGCAAGTCGGAGTCACCTAGTGCAG,3550 fluorescence intensity (a.u.)
20,TTTTGATTGACAGCGGAAATTACTCGATATTGTTCTTCAACGGAGTCACCTAGTGCAG,64300 fluorescence intensity (a.u.)
21,GAAATTACATATGACAAATCCAGAATTTTGATGGAGTGGTCGGAGTCACCTAGTGCAG,6770 fluorescence intensity (a.u.)

row,Sequence,binding signal
1,ACCCACCCTTCAATTAGCCTGTGAATTACTACTTTCTAATCGGAGTCACCTAGTGCAG,7460 fluorescence intensity (a.u.)
2,ATAAAATTAAAGTAAATGTGATACAAACGTGGCATGTTTGCGGAGTCACCTAGTGCAG,8490 fluorescence intensity (a.u.)
3,GAATACTGACAGTAAAGATGATTGCAGAATTAGCTCATAGCGGAGTCACCTAGTGCAG,19400 fluorescence intensity (a.u.)
4,GATTAATTTACTAGACGAATCTTTTAAGCCTAATTACTCCCGGAGTCACCTAGTGCAG,36100 fluorescence intensity (a.u.)
5,TCGTGATTAGAATCTTAATCTCTAGCCTGTCTTTGCTTGCCGGAGTCACCTAGTGCAG,56200 fluorescence intensity (a.u.)
6,CAATTAATTGCTTATCCGTGGCCTTGATCAATTACTGTGCCGGAGTCACCTAGTGCAG,56600 fluorescence intensity (a.u.)
7,TAAGTTTTAATTGAAATTTTGTTCACAAATACTCCAAATCCGGAGTCACCTAGTGCAG,11900 fluorescence intensity (a.u.)
8,TTTGATTTGATTCGTGTGCTCCCCGCCGCCTTCGATCCCTCGGAGTCACCTAGTGCAG,43600 fluorescence intensity (a.u.)
9,TTACAGATTGGCCCCTGTATTTCTCTCTCTCGTCTCTCCTCGGAGTCACCTAGTGCAG,24800 fluorescence intensity (a.u.)
10,TGTATTTGATTGAAACTGTTCATACTATAAACATGCTGGGCGGAGTCACCTAGTGCAG,57900 fluorescence intensity (a.u.)
11,TGCTTTATTATTTGATTGATTGATCACTTGTTGGATGGGACGGAGTCACCTAGTGCAG,64200 fluorescence intensity (a.u.)
12,CAGTTAATTGAGTTGATGGCCACTCCTCTGCTGCTCGTCGCGGAGTCACCTAGTGCAG,60700 fluorescence intensity (a.u.)
13,AATAATGATAACTGATAAGGGTTTGTTTAGTCTGGATGAACGGAGTCACCTAGTGCAG,18800 fluorescence intensity (a.u.)
14,GAACTTTACCGAATTTGTAAATTAGATGTAAACTCATTTTCGGAGTCACCTAGTGCAG,3580 fluorescence intensity (a.u.)
15,AATATAAATTAAATTTTATTTGCTAAAATTAATATCATTGCGGAGTCACCTAGTGCAG,15000 fluorescence intensity (a.u.)
16,GCCTTAACTTTGTGATCATATCTTCATCTTCATTAGGCCTCGGAGTCACCTAGTGCAG,4300 fluorescence intensity (a.u.)
17,CTAGTAATTACAAACATTGGAACTGAGTTTTGGTTGGGGTCGGAGTCACCTAGTGCAG,23800 fluorescence intensity (a.u.)
18,ATAAAGTGATTTAATTTTAGTTAAAGTTAAACTACTTTAACGGAGTCACCTAGTGCAG,21100 fluorescence intensity (a.u.)
19,GGGAGAGGTGATGAGTGATTGGAGTAGAGGGGAGATGAGGCGGAGTCACCTAGTGCAG,12600 fluorescence intensity (a.u.)
20,TTGATTGAGATGTGACTGGAAAGGTGTGTCAGTGCAGGCACGGAGTCACCTAGTGCAG,56800 fluorescence intensity (a.u.)
21,GCCGGTGATTGGCGTGGCGTGGCGTGGCGTGGCGCGGTGTCGGAGTCACCTAGTGCAG,52600 fluorescence intensity (a.u.)

# Source: paper PMC7819943, “Rice protein-binding microarrays: a tool to detect cis-acting elements near promoter regions in rice”
